Sampled rows, rich in hits. Any-hit rate of the full collection: about 3.5%.
GPR151 activ: activators of human GPR151, primary screen, cell-based, PathHunter beta-arrestin, luminescence; G-protein coupled receptor 151 (Homo sapiens), Q8TDV0; PathHunter beta-arrestin GPR151 cells; activation, % at 11.2 µM; 1% of 650,000 active; in the data active = activation above about 4.9%;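 note: 0% = median of compound wells and 100% = cells with positive control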
Target sequence (Q8TDV0 whole entry, looked up): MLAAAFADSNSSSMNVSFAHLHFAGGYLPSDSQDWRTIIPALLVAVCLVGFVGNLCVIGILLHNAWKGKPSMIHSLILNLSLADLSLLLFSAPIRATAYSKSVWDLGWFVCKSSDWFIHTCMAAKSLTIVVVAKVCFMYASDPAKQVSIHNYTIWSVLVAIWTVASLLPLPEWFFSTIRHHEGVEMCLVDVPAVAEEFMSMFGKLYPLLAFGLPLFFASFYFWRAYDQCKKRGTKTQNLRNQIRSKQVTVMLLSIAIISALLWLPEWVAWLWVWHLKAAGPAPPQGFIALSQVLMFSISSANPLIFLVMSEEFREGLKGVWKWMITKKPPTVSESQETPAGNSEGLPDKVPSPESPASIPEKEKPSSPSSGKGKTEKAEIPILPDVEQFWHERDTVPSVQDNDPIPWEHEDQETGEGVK
MITF primary: MITF inhibitors, primary screen, biochemical, AlphaScreen, human | AlphaScreen MITF homodimerization, bead proximity signal | inhibition, % at 2.6 µM | 0.91% of 650,000 active; in the data active = inhibition above about 50%;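 note: 0% = vehicle wells with protein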
TEAD-YAP inh: TEAD-YAP interaction inhibition, primary screen, TEAD-YAP interaction inhibitor project, luminescence, HEK-TIYL cells; TEAD-Gal4/YAP UAS-luciferase luminescence; inhibition, % at 9.12 µM; 1.4% of 640,000 active; AID 1259422, 2018; in the data active = inhibition above about 32%;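 note: 0% = median of test compound wells and 100% = reference inhibitor wells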
FBW7 act: FBW7 E3 ligase activators, primary screen, biochemical, AlphaScreen, human. F-box/WD repeat-containing protein 7 (Homo sapiens), Q969H0. AlphaScreen FBW7–phospho-cyclin E peptide binding, activator screen. normalized activity (activation), % at 26.1 µM. 0.13% of 650,000 active; in the data active = normalized activity above about 1.9%;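 note: purified mutant Fbw7 with reduced substrate affinity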
* = called active by the depositor.

SMILES	GPR151 activ	MITF primary	TEAD-YAP inh	FBW7 act
COc1ccccc1C1NC(=O)NC(C)=C1C(=O)OC1CCCC1 (stereo unspecified)	1	1	0	0
Clc1ccc(-c2nc(-c3ccccn3)no2)c(Cl)c1	-11	8	98*	0
Cc1cc(NC(=O)CSc2nc3ccccc3c(=O)n2C2CCCC2)no1	2	6	50*	0
CCOC(=O)N1CCc2c(sc3c2C(=O)NC(/C=C\c2ccccc2)N3)C1 (stereo unspecified)	1	-10	51*	0
COc1ccc(CN2CCNC(=O)C2CC(=O)N(C)Cc2ncc(C)[nH]2)cc1OC (stereo unspecified)	0	-18	3	0
NC(=O)CSc1nc2ncnc(N)c2[nH]1	1	18	-4	0
O=C(c1ccco1)N1CCN(C(=O)N2c3ccccc3Sc3ccccc32)CC1	0	22	51*	0
COC(=O)N/N=C/c1ccc(C(C)(C)C)cc1	-1	16	-27	0
Cc1ccc2nc(NC(=O)CSCC(=O)OCC(=O)c3ccccc3)sc2c1	-1	2	68*	0
Cc1cc(/C=C(\C#N)C(=O)O)c(C)n1CC(C)C	0	8	12	0
C/C(=N/Nc1nc(-c2ccccc2)cs1)C(C)(C)C	0	4	61*	0
COC(=O)CSCC(=O)Nc1nc2ccccc2s1	-4	-5	-5	0
Cc1nc2cc(N3CCN(C)CC3)c(NC(=O)C3CC3)cc2c(=O)n1Cc1ccccc1	0	3	34*	0
c1cc(-n2cnc(N3CCOCC3)n2)ccc1Nc1ncc2ccc(N3CCOCC3)cc2n1	2	-1	1	0
COc1ccc(CC(=O)Nc2cc(Nc3ccccc3-c3ncccn3)c(C(F)(F)F)cn2)cc1	1	-3	-4	0
CC(C)Sc1ccc(C(=O)Nc2nccs2)cc1	-6	20	55*	0
CCn1nc(C)cc1C(=O)N(CC1CCCO1)c1nc2cc(C)cc(C)c2s1 (stereo unspecified)	-2	14	41*	0
CCCCN1/C(=C/c2cccc[n+]2C)Sc2cc(NC(C)=O)ccc21	1	26	6	0
CCc1ccc2nc3sc(C(N)=O)c(N)c3cc2c1	-3	11	92*	0
COc1ccc(C2=N/C(=C\c3ccc(Cl)cc3)C(=O)O2)c(Cl)c1	0	-6	-3	0
O=C(CN1CCOCC1)Nc1ccc(OCc2ccccc2)cc1	0	-5	33*	0
COc1ccccc1NC(=O)c1ccccc1NC(=O)c1cc(OC)c(OC)c(OC)c1	1	4	55*	0
CCOc1ccc(NC(=O)CC2Sc3ccccc3NC2=O)c([N+](=O)[O-])c1 (stereo unspecified)	-1	-11	52*	0
CC(C(=O)N1CCN(C2CCCCC2)CC1)n1sc2ccccc2c1=O (stereo unspecified)	0	5	3	0
Cc1cc(NC(=O)C(C)N2CCCC2)no1 (stereo unspecified)	-1	-18	-4	1
SMILES	GPR151 activ	MITF primary	TEAD-YAP inh	FBW7 act
CC(=O)Nc1ccc(Oc2nnc(C)c3ccccc23)cc1	-1	-21	65*	0
CCOc1cc([N+](=O)[O-])cc(/C=N/NC(=O)c2cc(Cl)ccc2O)c1O	-1	-2	-4	0
O=C(Nc1ccc(C23CC4CC(CC(C4)C2)C3)cc1)c1cccc(Cl)c1	0	8	60*	0
CN1C(=O)c2ccccc2C(C(=O)NC2CCCCCC2)C1c1cccs1 (stereo unspecified)	0	11	-14	0
Oc1ccccc1/C=N\Nc1ncc(F)c(N2CCOCC2)n1	0	88*	-27	-1
CC(=O)c1cccc(NS(=O)(=O)c2ccc(NC(=O)c3ccccc3Cl)cc2)c1	0	4	39*	0
Cc1ccccc1Cn1nc(C)c(NC(=O)c2cc(C3CC3)on2)c1C	0	-2	4	2.1*
Cc1ccc2c(Cl)c(C(=O)Nc3ncccn3)sc2c1	-4	3	51*	1
Cc1cccc2cc(C#N)c(SCC(=O)N3CC(=O)Nc4ccccc43)nc12	5	5	53*	0
Nc1ccc(NC(=O)c2ccc(C(=O)Nc3ccc(N)cc3N)cc2)c(N)c1	0	14	2	0
COc1ccccc1C(=O)Nc1ccc2nc(SCC(=O)N3CCc4ccccc43)sc2c1	0	3	-6	0
Cc1cc(NCCOc2ccccc2)nc(Nc2ccccc2)n1	1	0	9	0
COc1cccc(C2=CC(c3cc(OC)ccc3OC)n3nnnc3N2)c1 (stereo unspecified)	-2	10	50*	0
COc1cccc(C2=CC(c3cccc(OC)c3OC)n3nnnc3N2)c1 (stereo unspecified)	0	-1	30	0
N#Cc1cccc(-c2ccnc(Nc3ccc(S(N)(=O)=O)cc3)n2)c1	1	1	-4	0
Cc1cc(NCCCN2CCCC2=O)nc(N2CCOCC2)n1	-1	8	-3	7.4*
CCSc1nnc(NC(=O)c2cc(Cl)ccc2Cl)s1	-1	2	3	0
COc1c(Cl)cc(Cl)cc1C(=O)Nc1nnn(C)n1	0	21	4	1
O=C(CN1C(=O)C2C3CCC(C3)C2C1=O)Nc1ccc(-c2ccccc2)cc1 (stereo unspecified)	-1	1	1	0
O=C(/C=C/c1ccccc1[N+](=O)[O-])N1CCCC1	1	-1	-3	0
CC(=O)c1ccc(C(=O)Nc2nc3c(s2)CCCC3)cc1	-1	4	65*	0
COc1ccc2cc3c(N)[nH]nc3nc2c1	0	1	80*	0
c1ccc(-c2ccc(-c3nc(-c4ccccn4)no3)cc2)cc1	-12	-2	95*	0
COc1cccc(N2C(=O)NC(=O)/C(=C\c3cc(C)n(C4CC4)c3C)C2=O)c1	-1	9	-4	0
O=C(Nc1ccc(Oc2ccccc2)cc1)c1ccc(F)c(S(=O)(=O)N2CCCCC2)c1	0	5	37*	0
SMILES	GPR151 activ	MITF primary	TEAD-YAP inh	FBW7 act
COc1ccccc1CN1C[C@@H]2C[C@@H](c3cccc(F)c3)N3CCC[C@@]23C1=O	1	6	-3	0
COc1cc(OC)c(C2SCCN2S(=O)(=O)c2ccc([N+](=O)[O-])cc2)cc1OC (stereo unspecified)	-1	8	9	0
SCCNc1n[nH]c(Nc2ccccc2)n1	0	18	-17	0
COC(=O)c1ccc(C)c(NS(=O)(=O)c2ccc(SC)cc2)c1	0	15	47*	1
Cc1ccc2nc(COc3ncnc4c(Cl)cc(Cl)cc34)cc(=O)n2c1	1	15	-7	0
C=CCNC(=O)c1ccc(CS(=O)(=O)Cc2ccc(Cl)cc2)o1	-1	-1	0	0
Cc1cc(C(=O)Nc2ccc3c(c2)OCCO3)cs1	-5	10	41*	0
